Structures are written as SMILES. Hit rate of the full screen: of about 39,000 compounds, about 3,300 (8.5%) were called active. Shown is part of a subset that was picked to be rich in actives.

The assay relates to HepG2. In words: cytotoxicity call (relative viability < 0.9). The settings on record: 10 µM.
Turning to `C[C@H]1CN([C@@H](C)CO)C(=O)c2cc(NC(=O)C3CC3)ccc2O[C@H]1CN(C)S(=O)(=O)c1cccs1`, the cytotoxicity call is “inactive”.
For `COc1ccc([Si](C)(C)[C@H]2[C@H](CC(=O)N3Cc4ccccc4C[C@H]3CO)O[C@@]3(C(=O)N(Cc4ccc(N5C(=O)c6cccc7cccc5c67)cc4)c4ccccc43)[C@@H]2C)cc1` the value was “inactive”; for `COCC(=O)Nc1ccc2c(c1)C(=O)N(C)C[C@H](OC)[C@H](C)CN(Cc1cccc(F)c1)[C@H](C)CO2`, “inactive”.
On to `C[C@@H]1CCCCO[C@H](CN(C)Cc2ccc(C(=O)O)cc2)[C@H](C)CN([C@@H](C)CO)C(=O)c2cc(NS(=O)(=O)c3ccc(Cl)cc3)ccc2O1`, for which the cytotoxicity call is “inactive”.
For `O=S(=O)([O-])NC1CCCCC1.[Na+]` the value was “inactive”.
For `COc1cc2c(cc1O)[C@H](c1ccc(CN3CCCC3)cc1)N(Cc1cc3c(cc1Br)OCO3)CC2` the value was “inactive”; for `C[C@@H]1CN([C@@H](C)CO)C(=O)Cc2cc(NC(=O)Nc3ccc(F)cc3)ccc2O[C@@H]1CN(C)Cc1ccc(Cl)c(Cl)c1`, “active”.
In the case of `COc1ccc(CN(C)C[C@H]2OCCCC[C@H](C)Oc3ccc(NS(=O)(=O)c4ccc(Cl)cc4)cc3C(=O)N([C@H](C)CO)C[C@@H]2C)cc1`, the cytotoxicity call was “inactive”.
Take `C[C@@H]1CN([C@@H](C)CO)C(=O)c2cc(NC(=O)Cc3ccccc3)ccc2O[C@@H](C)CCCCO[C@@H]1CN(C)S(=O)(=O)c1ccc(Cl)cc1`: the cytotoxicity call is “inactive”.
The entry for `CN(C)CCCNC(=O)C[C@@H]1CC[C@@H]2[C@H](COC[C@H](O)CN2C(=O)Nc2cc(Cl)cc(Cl)c2)O1` is “inactive”.
The entry for `CO[C@@H]1[C@H](O[P@@](=O)(OC[C@H]2O[C@@H](n3cnc4c(N)ncnc43)C[C@@H]2O)SCOC(=O)OC(C)C)[C@@H](CO)O[C@H]1n1ccc(=O)[nH]c1=O` is “inactive”; for `COc1ccc(S(=O)(=O)Nc2ccc3c(c2)CC(=O)N([C@H](C)CO)C[C@@H](C)[C@@H](CN(C)C(=O)Nc2c(C)noc2C)O3)cc1` it is “inactive”.
In the case of `C[C@@H]1CCCCO[C@H](CN(C)C(=O)Nc2ccc(F)cc2)[C@@H](C)CN([C@H](C)CO)C(=O)c2cc(NC(=O)c3ccncc3)ccc2O1`, the cytotoxicity call is “inactive”.
For the compound `C[C@@H]1CN([C@@H](C)CO)C(=O)c2c(c3ccccc3n2C)-c2ccccc2CO[C@H]1CN(C)C(=O)Nc1cccc(Cl)c1Cl`, the cytotoxicity call is “inactive”.
For `CC1CC(OC(=O)C(O)c2ccccc2)CC(C)(C)C1` (centres undefined) the value was “inactive”.
For the compound `Cc1ccc(S(=O)(=O)Nc2ccc3c(c2)C(=O)N([C@H](C)CO)C[C@@H](C)[C@H](CN(C)Cc2ccc(Cl)c(Cl)c2)O3)cc1`, the cytotoxicity call is “inactive”.
`C[C@@H]1CN([C@H](C)CO)C(=O)Cc2cc(NS(C)(=O)=O)ccc2O[C@@H]1CN(C)Cc1ccc2c(c1)OCO2`: the cytotoxicity call is “inactive”.
As to `COc1cc(OC)nc([C@@H](NC(=O)C2CCN(Cc3ccc(Oc4ccccc4)cc3)CC2)c2ccccc2C)n1`, the cytotoxicity call is “active”.
The entry for `COC(=O)[C@@]12O[C@@H]1[C@H](O[C@@H]1O[C@H](CO)[C@@H](O)[C@H](O)[C@H]1O)C[C@H]1[C@]3(C)C[C@@H](c4ccoc4)OC(=O)[C@H]3CC[C@]12C` is “active”.
For `C[C@H]1CN([C@@H](C)CO)C(=O)Cc2cc(NC(=O)Nc3cccc(C(F)(F)F)c3)ccc2O[C@H]1CN(C)S(=O)(=O)c1ccc(Cl)cc1` the value was “active”; for `C[C@@H]1CCCCO[C@@H](CN(C)C(=O)Nc2cccc3ccccc23)[C@@H](C)CN([C@H](C)CO)C(=O)c2cc(NS(=O)(=O)c3cccs3)ccc2O1`, “inactive”; for `CO[C@H]1CN(C)C(=O)c2ccc(NS(=O)(=O)c3cn(C)cn3)cc2OC[C@@H](C)N(Cc2cccc(F)c2)C[C@H]1C`, “inactive”.
The entry for `Cc1ccc(S(=O)(=O)Nc2ccc3c(c2)C(=O)N([C@@H](C)CO)C[C@H](C)[C@H](CN(C)Cc2ccc(Cl)c(Cl)c2)O3)cc1` is “inactive”.
`C[C@H](CO)N1C[C@H](C)[C@H](CN(C)S(=O)(=O)c2ccc(F)cc2)OCCCC[C@H](C)Oc2ccc(NC(=O)c3ccccc3)cc2C1=O`: the cytotoxicity call is “inactive”.
Take `CN1C(=O)c2cc(NC(=O)C3CCCC3)ccc2OC[C@H]2O[C@H](CC(=O)NCCc3ccncc3)CC[C@@H]21`: the cytotoxicity call is “inactive”.
In the case of `COc1cccc(S(=O)(=O)N(C)C[C@@H]2OCc3cn(nn3)CCCC(=O)N([C@@H](C)CO)C[C@@H]2C)c1`, the cytotoxicity call is “inactive”.
Turning to `C[C@@H]1CN([C@@H](C)CO)C(=O)c2cc(NC(=O)Nc3ccc(C(F)(F)F)cc3)ccc2O[C@@H](C)CCCCO[C@@H]1CN(C)C`, the cytotoxicity call is “inactive”.
As for `C[C@@H]1CN([C@@H](C)CO)C(=O)Cc2cc(NC(=O)Nc3ccc4c(c3)OCO4)ccc2O[C@H]1CN(C)C(=O)Nc1ccc(C(F)(F)F)cc1`, the cytotoxicity call is “inactive”.
For `COc1ccc(-c2ccccn2)cc1` the value was “inactive”.
For `Cn1c(=O)c2c(nc3n2CC=NN3)n(C)c1=O`, the cytotoxicity call is “inactive”.
Regarding `O=C(O)CCCCCCC(=O)Nc1ccc([C@H]2O[C@@H](CSc3nc(-c4ccccc4)c(-c4ccccc4)o3)C[C@H](c3ccc([N+](=O)[O-])cc3)O2)cc1`, the cytotoxicity call was “inactive”.
For `C[C@H](CO)N1C[C@H](C)[C@@H](CN(C)Cc2ccc(F)cc2)Oc2cc(C#CC3CC3)ccc2S1(=O)=O` the value was “inactive”; for `O=C(CN1CCOCC1)NCC[C@@H]1CC[C@H](NC(=O)Nc2ccccc2)[C@@H](CO)O1`, “inactive”; for `Cc1ccc(S(=O)(=O)Nc2cccc3c2O[C@@H](CN(C)S(=O)(=O)c2ccccc2)[C@H](C)CN([C@H](C)CO)C3=O)cc1`, “inactive”.
As for `C[C@@H]1CCCCO[C@H](CN(C)Cc2ccc3c(c2)OCO3)[C@H](C)CN([C@H](C)CO)C(=O)c2cc(NC(=O)Nc3ccc(F)cc3)ccc2O1`, the cytotoxicity call is “inactive”.
`Cc1cccc(NC(=O)C(C)C)c1`: the cytotoxicity call was “inactive”.
For `C[C@H](CO)N1C[C@H](C)[C@@H](CN(C)Cc2ccccc2)Oc2ccc(NC(=O)CCCN(C)C)cc2CC1=O` the value was “inactive”; for `Cc1ccc(S(=O)(=O)N(C)C[C@@H]2Oc3cc(C#Cc4ccncc4)ccc3S(=O)(=O)N([C@@H](C)CO)C[C@@H]2C)cc1`, “active”; for `CC(C)C#Cc1cnc2c(c1)C(=O)N([C@@H](C)CO)C[C@@H](C)[C@@H](CN(C)C(=O)c1ccc3c(c1)OCO3)O2`, “inactive”.
For `C[C@H]1CN([C@@H](C)CO)C(=O)c2cccc(NC(=O)c3ccncc3)c2O[C@@H]1CN(C)Cc1ccc(-c2ccccc2)cc1` the value was “inactive”; for `C[C@H](CO)N1C[C@H](C)[C@H](CN(C)Cc2ccc(C(F)(F)F)cc2)OCCCC[C@H](C)Oc2ccc(NC(=O)NC3CCCCC3)cc2C1=O`, “inactive”.
For `Cc1cc(C(=O)Nc2cccc3c2O[C@@H](CN(C)C(=O)Nc2ccc4c(c2)OCO4)[C@@H](C)CN([C@@H](C)CO)C3=O)n(C)n1` the value was “active”; for `C=C/C=C/[C@@H]1C(=C)CN([C@@H](Cc2ccccc2)C(=O)OC)[C@H]1[C@@H](O)CCn1cc(-c2ccc(C(=O)NO)s2)nn1`, “inactive”; for `C[C@@H]1CCCCO[C@H](CN(C)Cc2ccc(C(F)(F)F)cc2)[C@@H](C)CN([C@@H](C)CO)C(=O)c2cc(NC(=O)CCCN(C)C)ccc2O1`, “active”.
For the compound `C[C@H]1CN([C@@H](C)CO)C(=O)c2cccc(NS(=O)(=O)c3ccc(F)cc3)c2O[C@@H]1CN(C)Cc1ccc(Oc2ccccc2)cc1`, the cytotoxicity call is “inactive”.
With `COc1ccc(NC(=O)Nc2cccc3c2O[C@H](CN(C)C(=O)Nc2ccc(C(F)(F)F)cc2)[C@H](C)CN([C@H](C)CO)C3=O)cc1`, the cytotoxicity call was “inactive”.
For `C[C@@H]1CN([C@@H](C)CO)C(=O)Cc2cc(NC(=O)Cn3cnnn3)ccc2O[C@@H]1CN(C)S(=O)(=O)c1cn(C)cn1` the value was “inactive”.
For `Cc1ccc(S(=O)(=O)N(C)C[C@@H]2Oc3ncc(C#CCC(C)C)cc3C(=O)N([C@H](C)CO)C[C@@H]2C)cc1` the value was “inactive”; for `C[C@@H]1CCCCO[C@H](CN(C)Cc2ccc(Cl)c(Cl)c2)[C@H](C)CN([C@H](C)CO)C(=O)c2cc(NC(=O)CCC(F)(F)F)ccc2O1`, “active”; for `COc1c2occc2cc2ccc(=O)oc12`, “active”.
For `CCc1oc2ccccc2c1C(=O)c1cc(Br)c(O)c(Br)c1` the value was “active”; for `COc1ccc(NC(=O)Nc2ccc3c(c2)CC(=O)N([C@H](C)CO)C[C@@H](C)[C@H](CN(C)CC2CCCCC2)O3)cc1`, “inactive”.
As to `C[C@@H]1CCCCO[C@@H](CN(C)C(=O)CCC(F)(F)F)[C@H](C)CN([C@@H](C)CO)C(=O)c2cc(NC(=O)Cc3ccccc3)ccc2O1`, the cytotoxicity call was “inactive”.
For `COc1ccc(S(=O)(=O)N(C)C[C@H]2Oc3ccc(NC(=O)Cc4ccccc4)cc3CC(=O)N([C@H](C)CO)C[C@@H]2C)cc1` the value was “inactive”; for `C[C@@H]1CN([C@@H](C)CO)C(=O)c2cccc(NS(C)(=O)=O)c2O[C@H]1CN(C)C(=O)Nc1ccc2c(c1)OCO2`, “inactive”.
On to `O=C1c2c(O)cccc2C(C2OC(CO)C(O)C(O)C2O)c2cc(CO)cc(O)c21` (centres undefined), for which the cytotoxicity call is “active”.
Turning to `C[C@@H]1CN([C@H](C)CO)C(=O)Cc2cc(NC(=O)Nc3cccc4ccccc34)ccc2O[C@H]1CN(C)Cc1ccc(C(=O)Nc2ccccc2N)cc1`, the cytotoxicity call is “inactive”.
Regarding `C[C@H]1CN([C@@H](C)CO)C(=O)Cc2cc(NC(=O)CCCCCC(=O)Nc3ccccc3N)ccc2O[C@@H]1CN(C)Cc1ccc(C(F)(F)F)cc1`, the cytotoxicity call was “inactive”.
Take `COc1cc(S(C)(=O)=O)ccc1Nc1nc2ccc(-c3ccc(NC(=O)[C@H](C)c4ccc(F)cc4)cc3)cn2n1`: the cytotoxicity call was “inactive”.
